Screening results deposited in PubChem by National Center for Advancing Translational Sciences (NCATS).
The entries come from a sample that favours hits as a whole.
Pf Dd2 growth – blocks in vitro growth of P. falciparum Dd2. Potency, µM (highest dose often 28.9 µM), without a hit: at the highest dose activity, negative = inhibition, most hits filed as inhibitors. 120,000 tested, 4.3% active. P. falciparum Dd2 growth, SYBR Green, 72 h. AID 1347417; active means well fitted inhibition curve with a large enough effect;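 further: plate controls were DMSO vehicle for no effect and reference drug for full effect; nearly all actives have a fitted effect of over 65% in size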
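Readout: SYBR Green fluorescence, 485 nm excitation, 535 nm emission, after ~16 h lysis at 37C. Before that, Dd2-infected red cells (2.5% hematocrit) grew 72 h with compound, 29 uM top final concentration.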
* = called active by the depositor; i = inactive; [ ] = another dose, or the depositor's remark. Potency means the concentration at half of the fitted maximal effect.

SMILES	Pf Dd2 growth
COc1cc(F)ccc1-c1cc(-c2ccc(=O)[nH]c2)c2cncn2c1	i
COc1ccccc1N1CCN(S(=O)(=O)c2cc(-c3cc(C)no3)ccc2C)CC1	-4%
COc1ccc(Cn2c(C(=O)O)c(CNCc3ccccc3F)c3ccc(OC)cc32)cc1	8.9µM*
CC(Cc1cnccn1)NC(=O)c1ccc2nc(-c3ccc(F)cc3)cn2c1 (stereo not given)	-17%
CN1CCNc2cc(Nc3ccncc3)ncc2C1	52%[44.1 µM]
Cc1cc(NC(=O)c2ccc3c(c2)N(Cc2cccc(Cl)c2)C(=O)c2ccccc2S3(=O)=O)ccc1Br	8.9µM*
Cc1ccccc1C(=O)NC1CCN(c2cc(-c3ccc(Cl)cc3)[nH]n2)CC1	i
CC(=O)Nc1ccccc1-c1nc2ccccc2n(CC(=O)Nc2cccc(C(F)(F)F)c2)c1=O	25%
Cc1ccc(S(N)(=O)=O)cc1C(=O)N[C@H]1[C@H]2CCO[C@H]2[C@@H]1N1CCCC1	-3%
COCCCNC(=O)c1c(C)noc1-c1cc(OC)c(OC)c(OC)c1	22%
CN1C(=O)CC(C(=O)O)C12CCN(Cc1cnc(CC3CCCC3)[nH]1)CC2 (stereo not given)	10%
O=C1CCSC2(C(=O)N(Cc3ccc(F)cc3)c3ccccc32)N1c1ccccc1 (stereo not given)	-27%
COc1cc(Cl)c(C)cc1NC(=O)c1ccc(CN2C(=O)CCn3nc(C)cc32)cc1	-3%
NCCCC(=O)N1CCC2(CC1)CC(NC(=O)CN)c1ccccc12 (stereo not given)	-1%
COc1ccc(C(=O)Nc2ccc3nc(N4CCCCC4)cc(C)c3c2)c(OC)c1	4%
COc1ccccc1CNC(=O)c1cc2cn(C3CC3)cc2s1	i
CN1CCCn2nc(C(=O)N(C)Cc3cc(-c4cccs4)n[nH]3)cc2C1	-4%
O=C(Cc1ccccc1)N1CCC2(CC(c3cccnc3)=NO2)C1 (stereo not given)	12%
CN1C(=O)COC[C@@H]1[C@H](O)c1ccc(NC(=O)C2CCCCC2)cc1	-13%[44.1 µM]
CN1CCN(c2nc3c(c(=O)[nH]2)CCN(Cc2ccc(Br)s2)CC3)CC1	19%[5.79 µM]
CCc1nc2c(c(-c3ccc(Cl)cc3)n1)CCN(Cc1ccc(NC(C)=O)cc1)CC2	2.5µM*
CNC(=O)[C@@H](c1ccccc1F)N1CCC[C@H]1C(=O)NCc1ccncc1	8%
O=C(Cn1cccc1-c1nc(-c2ccccc2)no1)N1CCN(c2ccccc2F)CC1	7.9µM*
CCOC(=O)C1(Cc2ccccc2F)CCCN(C(=O)CCN2CCCCC2=O)C1 (stereo not given)	-20%
CCOC(=O)c1c(C)oc2nc(C)nc(NCc3ccccc3OC)c12	8.9µM*
SMILES	Pf Dd2 growth
O=C(NCCN1CCCC1)c1cc2cn(C3CC3)cc2s1	-24%
COc1ccc(CN(Cc2ccco2)C(=O)COc2ccccc2Cl)cc1	14%
COc1ccc(Cl)cc1NC(=O)CSC1=Nc2ccccc2C2=NC(CCC(=O)NCc3ccc(F)cc3)C(=O)N12 (stereo not given)	-23%
CCC(=O)N1CCC2(CC1)CC(N(Cc1ccccc1)C1CC1)CCO2 (stereo not given)	-20%
CC(C)c1ccc(CN2CC(CN[S+](=O)([O-])c3ccccc3)C3(C2)CN(c2ccccc2)C3)cc1 (stereo not given)	i
O=C1NCCCCCN(C(=O)c2ccco2)[C@H]2CCC[C@@H]12	3%
COc1ccc2cc1Nc1ccc(cc1)C[C@H](NCc1cccc(O)c1)C(=O)N(C)[C@@H](C(=O)Nc1ccccc1)C2	4.5µM*
O=c1cc(-c2ccncc2)oc2c(-c3cccc4[nH]ccc34)nccc12	10µM*
Cc1ccncc1C(=O)N1C[C@@H](COc2ccccc2)[C@H](C(N)=O)C1	11%
CN(Cc1cccc(C(=O)Nc2cccc(C#N)c2)c1)CC1COCCO1 (stereo not given)	-7%
COc1cccc(CN2CCC(Oc3ccc(C(=O)NC4CCCC4)cc3Cl)CC2)c1	11µM*
CC(C)CC(=O)Nc1ccc2c(c1)CCC(=O)N2CC(C)C	i
O=C1OCC2=C1C(c1ccccc1)NC(=O)N2CC(=O)N1CCCCC1 (stereo not given)	i
COc1ccc(F)c(C(=O)N2CCC3(CC2)[C@H](O)C[C@@H]3O)c1F	-1%
CNC(=O)[C@@H]1CN(C(=O)c2conc2C)C[C@H]1COC	23%
CC(=O)NC1(C)CCN(Cc2cccc(-c3cccc4ncccc34)c2)C1 (stereo not given)	i
Cc1ccccc1C(=O)N1CC(c2nnc(-c3ccncc3)o2)C2(CCOCC2)C1 (stereo not given)	8%
CC(=O)NCC(=O)N1C[C@@H](COCC2CC2)[C@H](c2ccncc2)C1	47%
COc1ccc(N2CC(C(=O)NCCCc3ccccc3)NC2=O)cc1 (stereo not given)	-3%
Cc1nc(CN2C[C@H](C(=O)NCc3cccc(F)c3)C[C@@H]2c2ccc(F)cc2)cs1	14µM*
CC(C)CCC(=O)NC1CCN(c2cnn(C)c(=O)c2)CC1	7%
Cc1c(CCNC(=O)c2ccc(C(C)(C)C)cc2)sc2nc(-c3ccc(F)cc3)nn12	11µM*
Cc1ccc(-n2ncc(C(=O)Nc3ccc4c(c3)OCCO4)c2C2CCN(C(=O)OC(C)(C)C)CC2)cc1	-8%
C[C@@H](NCC1CC1)c1onc(-c2ccc(Cl)cc2)c1C(=O)O	-18%[44.1 µM]
Cc1cc(CN2CCC3(C2)C(=O)N(Cc2ccccc2)c2ccccc23)no1 (stereo not given)	-23%
SMILES	Pf Dd2 growth
Cc1cccc(NC(=O)N2CCC(CC(=O)NCc3ccccc3)C2)c1C (stereo not given)	-13%
COc1ccc(CNC(=O)C2CN(S(=O)(=O)C3CC3)CC23CCCCC3)c(OC)c1 (stereo not given)	-18%
CC(C)C(=O)N1CCC2(CC1)N(C)C(=O)CS2(=O)=O	33%
CC(C)Cc1cc(C(=O)NCc2noc(-c3c(F)cccc3F)n2)no1	-13%
COc1cccc(C(=O)NC(c2ccc(Cl)cc2)c2cc(Cl)c3cccnc3c2O)c1 (stereo not given)	3.2µM*
CCN1C(=O)c2ccccc2Sc2ccc(NC(=O)c3cccc(C)c3)cc21	i
COc1cc(C2Nc3c(C)cc(C)cc3-c3cc(C)nn32)cc(OC)c1O (stereo not given)	-4%
CCOC(=O)c1c(C)[nH]c(C)c1S(=O)(=O)N1CCC(C(=O)N2CCN(c3cc(C)ccc3C)CC2)CC1	68%
CCOC(=O)c1cnc2c(C)c(Cl)ccc2c1NCCc1ccc(OC)c(OC)c1	i
CN(C)c1ccc(C(=O)N2CCC[C@H]2c2nc(-c3ccccc3)no2)cc1	0%
CC1CCN(C(=O)CSc2n[nH]c(-c3ccc(F)cc3)n2)CC1	-3%
COCCOC1CCN(C(=O)Nc2ccc3c(c2)OCCO3)CC1	48%
Cc1ccccc1NC(=O)Nc1ccc2nc(N3CCN(C)CC3)cc(C)c2c1	2µM*
COC(=O)c1ccc(NC(=O)Cn2nc3n(c2=O)CCCC3)cc1	i
CC1CCN(C(=O)C[C@@H]2O[C@H](CNC(=O)C3CC3)[C@@H](O)[C@H]2O)CC1	2%[44.1 µM]
COc1ccccc1N1CCN(c2ncc3c(n2)CCN(Cc2ccccc2C)C3)CC1	11%
CCC(=O)C1=C(c2cccc([N+](=O)[O-])c2)N(C(=O)CC)n2c(nnc2C2CCCCC2)S1	1.4µM*
Cc1ccc(NC(=O)O[C@@H]2CC[C@]3(C)C(CC[C@@H](O)[C@H]3CC(=O)N3CCCC3)[C@]2(C)CO)cc1 (stereo not given in full)	i
CSc1ccc(CNC(=O)c2noc(-c3ccc(F)cc3)n2)cc1	24%
O=C1CSC2(C(=O)N(Cc3cccc(C(F)(F)F)c3)c3ccccc32)N1c1ccc(F)c(F)c1 (stereo not given)	11µM*
COc1ccc2nc(C[C@@H]3C[C@@H](C(C)C)[C@H](CNC(=O)C4CCCCC4)C=C3C)[nH]c2c1	13µM*
Cc1ccc(Nc2c(-c3ccccn3)nc3ccc(Br)cn23)cc1	-4%
